Activity calls are given as the source filed them. Rule as the data show it: active = inhibition above about 50%; inactive = the rest.

Sequence of Prolyl endopeptidase-like (Mus musculus) (Q8C167 whole entry, looked up): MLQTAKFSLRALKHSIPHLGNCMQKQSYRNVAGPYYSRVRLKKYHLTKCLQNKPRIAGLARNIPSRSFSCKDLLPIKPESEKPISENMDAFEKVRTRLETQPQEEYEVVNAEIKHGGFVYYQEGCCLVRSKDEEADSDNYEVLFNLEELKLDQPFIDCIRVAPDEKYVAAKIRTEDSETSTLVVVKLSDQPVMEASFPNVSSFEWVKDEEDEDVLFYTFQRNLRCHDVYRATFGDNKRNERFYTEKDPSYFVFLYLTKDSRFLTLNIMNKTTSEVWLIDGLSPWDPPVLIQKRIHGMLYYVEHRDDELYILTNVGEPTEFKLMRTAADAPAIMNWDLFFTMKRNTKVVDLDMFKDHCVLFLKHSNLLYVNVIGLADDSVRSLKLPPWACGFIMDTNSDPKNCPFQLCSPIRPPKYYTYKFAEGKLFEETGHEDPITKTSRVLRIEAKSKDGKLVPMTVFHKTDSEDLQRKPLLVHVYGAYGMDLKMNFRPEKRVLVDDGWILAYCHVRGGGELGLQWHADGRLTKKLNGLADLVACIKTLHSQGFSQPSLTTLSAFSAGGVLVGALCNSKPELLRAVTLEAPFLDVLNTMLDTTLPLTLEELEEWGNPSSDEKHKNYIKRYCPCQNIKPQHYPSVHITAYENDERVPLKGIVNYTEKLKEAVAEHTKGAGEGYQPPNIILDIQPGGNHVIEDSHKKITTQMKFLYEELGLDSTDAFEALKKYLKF

The test concerns the target Prolyl endopeptidase-like (Mus musculus) (UniProt Q8C167). Put plainly: mouse PREPL enzyme inhibition by screening hits – biochemical, gel-based competitive ABPP, fluorescence, HTS hits, PREPL inhibitor project (AID 624481). As to conditions: purified mouse PREPL, at 20 µM, active compounds read high.
For the compound `CN(C)CCCNc1cc(C(C)(C)C)nc2c(-c3ccccc3)cnn12`, the inhibition was -34% (inactive). In the case of `CCc1ccc(CNc2ccc3c(c2)ncn3C(C)(C)C)cc1` it was -36% (inactive); in that of `c1ccc2c(NCCc3c[nH]c4ccccc34)c3ccccc3nc2c1`, -49% (inactive); in that of `O=C(CSc1ccccc1F)Nc1ccc(N2CCOCC2)cc1`, -55% (inactive). Turning to `Cc1ccsc1C=NN=C1C(=O)Nc2ccccc21`, the inhibition was -90% (inactive).

Turning to `O=C1c2ccccc2C(=O)c2c1cccc2N1CCN(C/C=C/c2ccccc2)CC1`, the inhibition was -116% (inactive). For `O=C1c2c(O)ccc(O)c2C(=O)c2c(NCCNCCO)ccc(NCCNCCO)c21` the value was -46% (inactive). For `C[C@H]1CN([C@@H](C)CO)C(=O)Cc2cc(NC(=O)CCN3CCOCC3)ccc2O[C@@H]1CN(C)Cc1ccc(Oc2ccccc2)cc1`, the inhibition was -27% (inactive). In the case of `CC(=NNc1nc2ccccc2[nH]1)c1cc2ccccc2o1` it was -17% (inactive).

As for `Cc1cc(OCC(=O)Nc2ccc(N3CCN(C)CC3)cc2)ccc1Cl`, the inhibition is -14% (inactive). Turning to `CCc1ccc(Nc2n[n+](-c3ccccc3)c(-c3ccc(N(CC)CC)cc3)s2)cc1`, the inhibition is -100% (inactive). In the case of `C[N+](C)(CCCCCC[N+](C)(C)CCCN1C(=O)c2cccc3cccc(c23)C1=O)CCCN1C(=O)c2cccc3cccc(c23)C1=O` it was -29% (inactive); in that of `CNc1oc(-c2ccccc2Cl)nc1P(=O)(c1ccccc1)c1ccccc1`, 10% (inactive); in that of `C#CCOCCOCCOCCNc1nc(N2CCN(C(=O)CCCCCCCCCCNC(=O)[C@H](CCCCN)n3cc(C)nn3)CC2)nc(N2CCN(C(=O)CCCCCCCCCCNC(=O)[C@H](CCCN=C(N)N)n3cc(C[C@@H](C)CC)nn3)CC2)n1`, -58% (inactive). In the case of `Oc1c(CN2CCCC2)cc(COCc2ccccc2)c2cccnc12` it was -64% (inactive); in that of `CCCCCNc1nc(N2CCCC2)c2c(c1C#N)CCN(C)C2`, -89% (inactive). For `COc1cccc(C2=CC(c3ccc(N(C)C)cc3)n3nnnc3N2)c1` (stereo unspecified) the value was -95% (inactive).

Regarding `CCN1/C(=C/c2ccc3cc(C)ccc3[n+]2CC)Sc2ccccc21`, the inhibition was 98% (active).

Turning to `COc1ccc2cc1Oc1ccc(cc1)CC1c3c(cc(OC)c4c3Oc3cc5c(cc3O4)CCNC5C2)CCN1C` (stereo unspecified), the inhibition is -113% (inactive). Regarding `C[n+]1c(-c2ccccc2)sc(S)c1-c1ccccc1`, the inhibition was -31% (inactive). For `CCN(C(=O)CN1CCN(S(=O)(=O)c2cc(Cl)ccc2Cl)CC1)c1c(N)n(Cc2ccccc2)c(=O)[nH]c1=O` the value was 99% (active); for `CCCOc1ccccc1-n1sc2c(c1=S)-c1cc(OC)cc3c1N(C(=O)C3=O)C2(C)C`, -26% (inactive); for `COc1ccc(C2CC(c3cccc(C)c3)n3nc(N)nc3N2)cc1` (stereo unspecified), -50% (inactive). With `Nc1[nH]n2c(=O)c3c(nc2c1N=Nc1ccc(Cl)cc1)CCCC3`, the inhibition was -12% (inactive). In the case of `Cc1cc(N2CCN(C)CC2)nc2ccc(NC(=O)CCC(=O)N3CCN(c4ccc([N+](=O)[O-])cc4)CC3)cc12` it was -92% (inactive). In the case of `COCCCNC(=O)/C(C#N)=C/c1c(N2CCN(c3ccc(OC)cc3)CC2)nc2c(C)cccn2c1=O` it was -39% (inactive).

The term inhibition denotes the drop in the measured response relative to a control, in per cent.
